Reference: PubChem BioAssay AID485297 (National Center for Advancing Translational Sciences (NCATS), 2010)
In all, about 320,000 compounds went through this assay and about 9,100 (2.8%) were called active. About 3% were inconclusive and are not listed. The entries come from a sample that favours actives as a whole. Values without a mark were called inactive. Calls follow the shape of the dose curve; as a rule, active = well fitted activation curve with a large enough effect; inconclusive = small, poorly fitted or top-dose-only effect; inactive = no such curve, though single readings can be large or run the other way.

Experiment: qHTS Assay for Rab9 Promoter Activators; also: nearly all actives have a fitted effect of over 60% in size; as to activation, negative = inhibition: % of control where 0% means no effect
Settings: Huh7 Rab9 promoter-luciferase reporter, luminescence, 24 h; series mostly up to 9.22 µM; activation, negative = inhibition: at the top concentration
Method in brief: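 Huh7 reporter line, Rab9 promoter upstream of luciferase. Compound exposure 24 h at 37 °C in reduced-serum medium with 10% FBS. Read-out: luminescence.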
Potency is read from the fitted curve at half-maximal effect.

SMILES | activation, negative = inhibition | Potency
CC(=O)Nc1ccc(NC(=O)CCN2C(=O)C3CC=CCC3C2=O)cc1 (stereo unspecified) | -1.96% | –
O=C(OCC(=O)N1CCN(C(=O)c2ccco2)CC1)c1ccc(Cl)c(Cl)c1 | -2.48% | –
COc1ccc(Nc2nc(-c3ccccc3)cs2)cc1 | – | 2510 nM (active)
O=C(NCCOc1ccccc1)c1ccccc1 | – | 708 nM (active)
O=C(Nc1nc2ccccc2s1)c1ccc2c(c1)OCO2 | – | 316 nM (active)
N#Cc1c(NC(=O)CCCl)sc2c1CCCCC2 | 0.735% | –
CC(=O)c1sc(NC(=O)CCCOc2ccccc2C)nc1C | -4.39% | –
Cc1ccn(CCC(=O)N2c3ccccc3CC2C)n1 (stereo unspecified) | -0.165% | –
Cc1ccc(O)c(CNc2nc3ccccc3[nH]2)c1 | 6.94% | –
COc1cccc(NC(=O)CN(C)CC(=O)c2c(N)n(Cc3ccccc3)c(=O)n(C)c2=O)c1 | 1.65% | –
CCC(=O)c1ccc(OCC(=O)N(CC)CC2COc3ccccc3O2)cc1 (stereo unspecified) | -2.01% | –
CC(=O)Nc1ccccc1C(=O)C(=O)Nc1ccc(F)cc1 | – | 2510 nM (active)
CCN(CC)CCCNC(=O)COc1ccc2oc3c(c2c1)CCCC3 | 1.01% [at 1.84 µM] | –
CC(=O)Oc1ccc2c(=O)oc(-c3ccc([N+](=O)[O-])cc3)nc2c1 | -3.36% | –
Clc1ccc2nc(CSc3ccccc3)cn2c1 | – | 316 nM (active)
COc1ccc2nc(C)cc(Nc3cccc(C(=O)O)c3)c2c1 | 0.435% | –
O=C(Nc1ccccc1)c1cc2ccccc2[nH]1 | – | 2510 nM (active)
COc1ccc(C2=NOC(COC(=O)c3ccc4ccccc4n3)C2)cc1 (stereo unspecified) | -1.87% | –
CC(=O)Nc1ccc(S(=O)(=O)N2CCN(S(=O)(=O)c3cccs3)CC2)cc1 | -6.37% | –

SMILES | activation, negative = inhibition | Potency
O=C(Nc1ccc2c(c1)OCO2)c1ccc(N2C(=O)c3ccccc3C2=O)cc1 | 7.16% | –
Brc1ccccc1/C=N/Nc1nc2ccccc2o1 | – | 2820 nM (active)
Cc1ccc(-c2cn3cc([N+](=O)[O-])ccc3n2)cc1 | – | 355 nM (active)
Cc1cccc(NC(=O)Nc2nnc(-c3ccccc3)o2)c1 | -3.39% | –
COc1ccc(CCNC(=O)CSc2nnc(CNC(=O)c3cccs3)o2)cc1OC | -2.09% | –
COc1cc(C(=O)NCC(c2ccco2)N2CCCC2)ccc1OCc1ccccc1 (stereo unspecified) | -5.2% | –
O=C(c1ccco1)N1CCN(C(=O)c2cc(-c3ccccc3F)no2)CC1 | 26.7% | –
CN(C)S(=O)(=O)c1cccc(NC(=O)COc2ccc3ccccc3c2)c1 | -0.974% | –
CCN(C(=O)CSc1nc(N)cc(=O)[nH]1)C1CCS(=O)(=O)C1 (stereo unspecified) | -1.42% | –
CCOC(=O)c1cc(-c2ccccc2C)n(Cc2cc(C)no2)n1 | -3.28% | –
O=C(Nc1cccc(Cl)c1N1CCOCC1)c1ccc2c(c1)OCCO2 | -2.62% | –
C/C(=N\NC(=O)OC(C)(C)C)c1ccc[nH]1 | – | 2820 nM (active)
CC(C)c1ccc(C(=O)NCCCc2ccccc2)cc1 | – | 3160 nM (active)
O=C(CNC(=O)c1ccc2ccccc2c1)Nc1ncccc1O | 10.7% | –
Cn1c(CC(=O)NNC(=O)c2ccccc2F)nc2ccccc21 | -10.1% | –
Cc1cccc(C(=O)NCC(=O)OCC(=O)N(C)CC(=O)Nc2ccccc2Cl)c1 | 0.684% | –
Cc1cc(NC(=O)CSc2nc3c(cc2C#N)CCCCC3)no1 | – | 2000 nM (active)
Cc1ccc(NC(=O)c2c(NC(=O)CCC(=O)O)sc3c2CCCCC3)cc1 | -6.43% | –
O=C(Nc1ncccc1O)c1ccc(S(=O)(=O)N2CCCCCC2)cc1 | 29.2% | –

SMILES | activation, negative = inhibition | Potency
CCN1CCC(=NNC(=O)c2ccc(C)c([N+](=O)[O-])c2)CC1 | 17.7% | –
COc1ccccc1N1CCN(CC(=O)Nc2ccnn2C2CCCC2)CC1 | -1.51% | –
Cc1nc(C)c(-c2csc(NCCc3ccccc3)n2)s1 | -3.17% | –
O=C1c2ccccc2C(=O)N1Cc1cc(-c2ccccc2Cl)no1 | 0.361% | –
Cc1cc(C)nc(N/N=C/c2c(C)oc3ccccc23)n1 | -2.47% | –
Cc1ccc(C(=O)Nc2cccc3ncccc23)cc1[N+](=O)[O-] | -3.34% | –
Cc1cc(C)cc(NC(=O)NC2CCN(CC(=O)Nc3cccc(Cl)c3C)CC2)c1 | -3.85% | –
COC(=O)CSc1nc2ccccc2c(=O)n1Cc1ccccc1 | -0.304% | –
CCc1ccc(CN(C)C(C)C(=O)Nc2ccc(S(=O)(=O)N3CCCC3)cc2)cc1 (stereo unspecified) | -0.394% | –
CN(C)c1ccnc2sc3c(=O)n(Cc4ccccc4)cnc3c12 | -4.33% | –
Clc1ccc(-c2ncc3ccccn23)c(Cl)c1 | -3.01% | –
CCn1nc(C(=O)OCC(=O)N2c3ccccc3CC2C)c2ccccc2c1=O (stereo unspecified) | 10.4% | –
CCC(C)N(C(=O)CSc1nnnn1-c1ccccc1OC)C1CCS(=O)(=O)C1 (stereo unspecified) | 4.43% | –
Cc1ccc(SCCC(=O)Nc2cc(C)on2)cc1 | 0.952% | –
COC(=O)c1ccc(/C=N/NC(=O)C(=O)N2CCCCCC2)cc1 | -7.08% | –
CCOC(=O)CCCNC(=O)COC(=O)/C=C/c1ccc2c(c1)OCO2 | 1.1% | –
Cc1ccc(NC(=O)CNCc2ccccn2)cc1S(=O)(=O)N(C)C | 19.9% | –
O=c1[nH]c2cccnc2n(CCNc2ncc(C(F)(F)F)cc2Cl)c1=O | -2.72% | –
